One may read the AC50 as the concentration giving half of the maximal activity seen.

This passage reports outcome and AC50 results from PubChem BioAssay (EPA / NIEHS).

Structures are written as SMILES. “And” between values parts separate entries of the source, which are not always exact repeats. Equal entries are not always repeated. Records with an inconclusive call do not appear. Some structures have more than one record in an assay (separate samples or runs), and their calls can disagree. The source made the active and inactive calls. How the source made its calls: active means hit-call score of the fitted dose curve at least 0.9, where 1 is the maximum; inconclusive means response in the unintended direction; inactive means score below 0.9.

This test in a line: CCTE_Mundy_HCI_Cortical_NOG_NeuronCount: CCTE's Neurite Outgrowth Assay in rat cortical cells for Neuron Count, Mundy Lab (AID 2284236).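 Further: neurons counted by imaging betaIII-tubulin and Hoechst stained cortical cells; cells exposed to compound for about 48 hours before fixation.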 As to the method:
CCTE_Mundy_HCI_Cortical_NOG is a multiplexed, cell-based-readout assay that uses rat primary cortical cells with measurements taken at 50.33 hours after chemical dosing in a microplate: 96-well plate.CCTE_Mundy_HCI_Cortical_NOG_NeuronCount is one of four components of the CCTE_Mundy_HCI_Cortical_NOG assay. It measures cell viability related to the number of neurons using High Content Imaging of fluorescently labelled markers.[…] Using a type of morphology reporter, loss -of-signal activity can be used to understand developmental effects.
Exposure starts 2 hours post-plating by adding 10 ul of the working solution to 90 ul of media in the wells for a 1/10 dilution. Forty-eight hours after chemical treatment cells are fixed by direct addition of 100 ul of warm (37C) Dulbecco's phosphate buffered saline (DPBS) fixative solution containing 8% paraformaldehyde, 8% sucrose, and 0.1% of 3 mg/ml Hoechst 33342 into each well. Primary antibodies are prepared by dilution in Immunocytochemical Staining Buffer (ISB), 10X Dulbecco's PBS, 0.1% Saponin, 5% Bovine Serum Albumin, 0.5% NaN3 (Sodium Azide) and betaIII-tubulin (rabbit anti-betaIII-tubulin, 1:800) followed by Alexa Fluor-488 secondary (1:500) to label neuronal cell bodies and neurites. A Cellomics ArrayScan VTi HCS Reader is used for automated image acquisition and analysis of neurite outgrowth.
Turning to `CCCSP(=O)(OCC)Oc1ccc(Br)cc1Cl` (centres undefined), the call was inactive. For the molecule `CCCCSP(=O)(SCCCC)SCCCC`, the AC50 is 86.4 µM (active) and 68.4 µM (active). With `CCOP(=S)(Oc1cnc(C(C)(C)C)nc1)OC(C)C` (centres undefined), the AC50 was 28 µM (active) and the call was inactive. In the case of `CSC1=N[C@@](C)(c2ccccc2)C(=O)N1Nc1ccccc1`, the molecule was called inactive. The same measure, in the same setting: under `CC(C)N(C(=O)SCC(Cl)=C(Cl)Cl)C(C)C` stands “inactive”. `CC[C@H](C)[C@H]1O[C@]2(C=C[C@@H]1C)C[C@@H]1C[C@@H](C/C=C(\C)[C@@H](O[C@H]3C[C@H](OC)[C@@H](O[C@H]4C[C@H](OC)[C@@H](NC)[C@H](C)O4)[C@H](C)O3)[C@@H](C)/C=C/C=C3\CO[C@@H]4[C@H](O)C(C)=C[C@@H](C(=O)O1)[C@]34O)O2`: the AC50 was 1.23 µM (active) and 1.7 µM (active). In the case of `CCOP(=S)(OCC)OC(Cl)C(Cl)(Cl)Cl` (centres undefined), the AC50 was 50 µM (active) and 21.7 µM (active). Still for that read-out and setting: in the case of `O=[N+]([O-])c1cc(C(F)(F)F)c(Cl)c([N+](=O)[O-])c1Nc1ncc(C(F)(F)F)cc1Cl` it was 1.94 µM (active). As for `CC(=NC#N)N(C)Cc1ccc(Cl)nc1`, the call was inactive. The same measure, in the same setting: in the case of `CCCSP(=O)(OCC)SCCC` it was “inactive”; in that of `CCOP(=S)(OCC)Oc1ccc2c(C)c(Cl)c(=O)oc2c1`, “inactive”. For the molecule `COP(=O)(OC)OC(Br)C(Cl)(Cl)Br` (centres undefined), the AC50 is 30.2 µM (active) and 29.5 µM (active). In the case of `CC1=NNC(=O)N(/N=C/c2cccnc2)C1`, the result was inactive. For the molecule `CON=C(C(=O)OC)c1ccccc1CON=C(C)c1cccc(C(F)(F)F)c1`, the AC50 was 1.78 µM (active). Same read-out and setting: under `C=C(C)[C@H]1Cc2c(ccc3c2O[C@@H]2COc4cc(OC)c(OC)cc4[C@@H]2C3=O)O1` stands 0.135 µM (active). On to `CCOP(=O)(NC(C)C)Oc1ccc(SC)c(C)c1` (centres undefined), for which the outcome was inactive.

As for `CCOP(=O)(OCC)Oc1cc(C)nc(C(C)C)n1`, the outcome was inactive. For `CN(C)[C@@H]1C(=O)C(C(N)=O)=C(O)[C@@]2(O)C(=O)C3=C(O)c4c(O)cccc4[C@@](C)(O)[C@H]3[C@H](O)[C@@H]12`, the AC50 was 76.9 µM (active).
